Screening data as filed in PubChem.
KB-3-1 tox – KB-3-1 parental cell cytotoxicity; KB-3-1 viability, CellTiter-Glo ATP luminescence, 72 h; hit rate 1.4% among 400,000; AID 1347075; Potency, µM (highest dose often 46.1 µM), most hits filed as cytotoxic; also: % is scaled to controls: 0 for no effect and ±100 for the full control effect; nearly all actives have a fitted effect of over 60% in size
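Viability of parental KB-3-1 cells, measured by CellTiter-Glo luminescence, followed a 72 h incubation at 37 °C with pinned compounds in phenol-red-free DMEM containing 10% FBS.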
KB-V1 MDR tox – kills drug-selected multidrug resistant KB-V1 cells. KB-V1 MDR cells viability, CellTiter-Glo, 72 h. Potency, µM (series often up to 46.1 µM), actives largely listed as cytotoxic. hit rate 3.4% among 400,000. AID 1347076; also: % is scaled to controls: 0 for no effect and ±100 for the full control effect; nearly all actives have a fitted effect of over 60% in size
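Drug-selected KB-V1 cells, grown in DMEM lacking phenol red with 10% FBS, receive compound titrations; after three days at 37 degrees C, surviving cell ATP is quantified by CellTiter-Glo luminescence and responses normalized and curve-fitted.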
HT1080 IDH1KD tx – HT-1080 IDH1 knockdown cell toxicity (counter line); Potency, µM (top dose mostly 46.1 µM), for the others: at the highest dose activity, negative = toxicity, hits mostly cytotoxic; hit rate 2% among 360,000; HT-1080 IDH1 knockdown viability, ATP luminescence, 48 h;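 also: 0% = DMSO wells and -100% = cell-free medium wells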
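Viability of IDH1-knockdown HT-1080 fibrosarcoma cells was assessed by CellTiter-Glo after 48 h at 37 °C with titrated compound; concentration-effect curves were classified by fit quality and response size.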
HT1080-NT tox – kills 2HG-producing HT-1080-NT fibrosarcoma cells | HT-1080-NT fibrosarcoma viability, CellTiter-Glo ATP luminescence, 48 h | Potency, µM (top dose mostly 46.1 µM), for inactives: top-dose activity, negative = less viability, usual class: cytotoxic | hit rate 1.6% among 360,000;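 also: NT is the 2HG producing partner of a matched IDH1 knockdown line; 0% = DMSO-treated cells and -100% = media-only wells without cells; nearly all actives have a fitted effect of over 55% in size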
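Viability of the 2HG-overproducing fibrosarcoma line after 48 hours of compound exposure at 37 degrees C was determined by luminescence with CellTiter-Glo, and concentration-effect curves were then fitted and categorized.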
MCF10A rereplic – induces DNA re-replication in MCF 10a normal breast cells; MCF 10A DNA re-replication, Hoechst nuclear intensity, 48 h; Potency, µM (highest dose often 46.1 µM), inactives show at the top dose activity, positive = re-replication, hits mostly activators; hit rate 2.9% among 350,000; AID 624296; also: % of control where 0% means no effect; nearly all actives have a fitted effect of over 50% in size
SW480 rerep – DNA re-replication induction in SW480 cells. AID 624297. Potency, µM (titrated, usually from 46.1 µM), without a hit: at the highest dose re-replication activation, most hits filed as activators. SW480 DNA re-replication, Hoechst DNA content imaging, 48 h. hit rate 1.8% among 340,000; also: % of control where 0% means no effect; nearly all actives have a fitted effect of over 55% in size
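Quantitative HTS format with DMSO vehicle controls; 48 hr drug incubation at 37 C, then 40 min Hoechst staining and scanning imager measurement at 405 nm excitation.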
The depositor's hits bear a star; i = inactive; u = inconclusive; x = not tested or not shown; [ ] = remark or other dose. The list is not random: actives were taken first. Their share in the collection is about 8%. Calls follow the shape of the dose curve; as a rule, active = well fitted curve in the direction sought with a large enough effect; inconclusive = small, poorly fitted or top-dose-only effect, or another doubt; inactive = no such curve, though single readings can be large; an effect the other way counts as inactive or inconclusive. Potency is read from the fitted curve at half-maximal effect.

SMILES	KB-3-1 tox	KB-V1 MDR tox	HT1080 IDH1KD tx	HT1080-NT tox	MCF10A rereplic	SW480 rerep
CSc1ccc(S(=O)(=O)Nc2ccc3c(c2)NC(=O)CC3)cc1	i	i	16.4µM*	-28.3%	23.9%	2.9%
CCc1ccc(NC(=O)N(CCN2CCOCC2)Cc2ccc3c(c2)CCCN3CC)cc1	i	20.6µM*	u	-8.2%	17.8%	-0.3%
COc1cccc(CNC(=O)c2cc(-c3ccc(Cl)s3)nc3ccccc23)c1	i	i	x	x	x	x
COc1ccc2[nH]c3c(N4CCN(Cc5ccc6c(c5)OCO6)CC4)ncnc3c2c1	u	u	u	20.6µM*	u	u
O=C(CNc1cc(S(=O)(=O)N2CCCC2)ccc1OCC(F)(F)F)Nc1cccc(C(F)(F)F)c1	20.6µM*	9.2µM*	-23.5%	-12.7%	8.2%	x
CCN(C[C@H]1N[C@@](Cc2ccccc2)(C(=O)OC)[C@H]2C(=O)N(Cc3ccccc3)C(=O)[C@@H]12)C(=O)C1CCCCC1	i	i	-0.2%	0.3%	-19.1%	u
CC(=O)Nc1ccccc1	i	i	16.5%	15.0%	1.3%	-8.3%
CC(C)(C)NC(=O)C1(C)CCC(=O)N1CC(F)(F)F (stereo unspecified)	i	i	1.1%	20.5%	x	x
CC1CCC/C(=N\Nc2ccc(Cl)c(C(=O)O)c2)C1 (stereo unspecified)	i	i	5.0%	2.4%	-2.3%	-0.7%
NC(=O)C1CCN(Cc2nc3ccccc3c(=O)[nH]2)CC1	i	i	5.5%	4.7%	425.2%[0.0737 µM]	-2.1%
CCOC(=O)Nc1cc2c(c(N)n1)N=C(c1ccccc1)CN2	0.184µM*	0.13µM*	u	0.461µM*	u	u
O=C(NCCc1ccccc1)c1ccc(CS(=O)(=O)Cc2ccccc2F)o1	i	14.6µM*	2.4%	8.9%	3.3%	-4.5%
O=C(Nc1nc2ccccc2[nH]1)c1ccc(F)cc1	u	u	u	-0.1%[9.24 µM]	1.5%	u
O=C(O)CNc1nc(-c2ccccc2)nc2c1oc1ccccc12	i	u	-22.9%	-7.8%	6.7%	1.0%
CCN(CC)C(=O)[C@H]1CC(CC(=O)NCC23CC4CC(CC(C4)C2)C3)C(=O)N2CCc3c([nH]c4ccccc34)[C@]12C (stereo partly specified)	i	i	7.4%	11.1%	u	23.1µM*
C=CC[C@H](CC(=O)N[C@H](CO)Cc1ccccc1)C(=O)N[C@H](COC(=O)[C@@H](CC=C)Cc1ccc(F)cc1)Cc1c[nH]c2ccccc12	i	i	-7.0%	-4.6%	18.9%	1.1%[9.22 µM]
CC1=CC2=NC(=O)/C(=C\c3cccn3CCOc3cc(C)cc(C)c3)C(=N)N2O1	i	u	-16.8%	-9.0%	u	3.3%
O=C(c1cccs1)N1CCN(Cc2ccccc2)CC1	i	i	5.4%	16.5%	6.3%	-1.7%
CC[C@]12c3[nH]c4ccc(Cl)cc4c3CCN1C(=O)[C@@H](CC(=O)NCC13CC4CC(CC(C4)C1)C3)C[C@@H]2C(=O)N1CCN(C(=O)C2CC2)CC1	u	i	23.1µM*	16.4µM*	u	u
CC(=O)/C(C#N)=C1\NC(=O)C(Cc2cc(Cl)ccc2Cl)S1 (stereo unspecified)	14.6µM*	6.51µM*	u	23.1µM*	16.5%	-12.6%
Clc1cccc(OCCN2CCN(CCOc3cccc(Cl)c3)CC2)c1	16.4µM*	i	u	u	u	u
CCCc1cc(-n2ccnc2C)n2c(nc3ccccc32)c1C#N	i	i	-1.7%	23.7%	20.4%	u
COc1ccc(OCCn2c(=N)n(CCO)c3ccccc32)cc1	i	i	-10.1%	-4.9%	1.8%	-6.8%
CN(Cc1cccs1)C(=O)Cn1cnc2ccccc2c1=O	i	i	5.8%	-0.9%	0.6%	-2.3%
Cc1ccc(-c2nc(CSCC(=O)N3CCN(c4ccccn4)CC3)c(C)o2)cc1	u	u	-10.2%	-20.8%	9.8%	8.2%
NNc1nnc2c3cc(F)ccc3n(CCc3ccccc3)c2n1	23.1µM*	u	u	u	u	4.11µM*
O=C(CCC(=O)c1ccc(-c2ccccc2)cc1)Nc1cccnc1	i	i	2.7%	7.1%	u	-25.1%
CC1=C/C(=N\OS(=O)(=O)c2ccccc2)C(C(C)C)=CC1=O	u	u	u	u	4.11µM*	3.66µM*
